Source: PubChem BioAssay (EPA / NIEHS)
Calls of active or inactive are those of the source. The calls were made as follows: active = hit-call score of the fitted dose curve at least 0.9, where 1 is the maximum; inactive = score below 0.9.

How the values were obtained:
[1] = ATG_GRE_CIS: Attagene CIS-FACTORIAL HepG2 Assay for human Glucocorticoid Response Elements (GRE) (AID 2282947); settings: HepG2 GRE cis-reporter, Attagene multiplex mRNA; actives raise or lower the signal
Procedure, shortened: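 Endogenous transcription factor activity is read through cis-element reporter constructs transiently transfected into HepG2 cells. After 24 h treatment, labelled RT-PCR products are resolved by capillary electrophoresis; DMSO sets baseline for bidirectional curve fitting.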

[2] = ATG_ISRE_CIS: Attagene CIS-FACTORIAL HepG2 Assay for human Interferon Regulatory Factor 1 (IRF1) binding to an Interferon-Stimulated Response Element (ISRE) (AID 2282948); settings: HepG2 ISRE cis-reporter (Attagene), mRNA transcription readout; actives raise or lower the signal
Procedure, shortened: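 HepG2 cells transiently transfected with multiplexed cis-promoter reporter units; after 24 h compound exposure, reporter mRNA quantified by RT-PCR, FAM labelling, HpaI digestion and capillary electrophoresis. Bidirectional fit versus DMSO baseline.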

[3] = ATG_M_32_CIS: Attagene CIS-FACTORIAL HepG2 Assay for M32 Transcription Factor (Internal Marker) (AID 2282949); settings: HepG2 Attagene cis-factorial M32 reporter, mRNA; actives raise or lower the signal;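 also: background control marker of the multiplexed CIS panel rather than a real target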
Procedure, shortened: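 Following 24 h chemical exposure of HepG2 cells transiently expressing cis-promoter reporter constructs, reporter transcript levels were determined by RT-PCR with fluorescent labelling and capillary electrophoresis, then fitted bidirectionally against DMSO.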

[4] = ATG_M_06_CIS: Attagene CIS-FACTORIAL HepG2 Assay for M06 Transcription Factor (Internal Marker) (AID 2282950); settings: HepG2 Attagene CIS-FACTORIAL M06 internal marker reporter; actives raise or lower the signal
Procedure, shortened: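 Measured 24 h post-dosing in transiently transfected HepG2 cells, this internal-marker endpoint reports reporter mRNA via RT-PCR with fluorescent primer extension and capillary electrophoresis. DMSO served as negative control and baseline for bidirectional fitting.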

[5] = molecular target: Hypoxia-inducible factor 1-alpha (Homo sapiens) (UniProt Q16665); assay: ATG_HIF1a_CIS: Attagene CIS-FACTORIAL HepG2 Assay for human Hypoxia Inducible Factor 1 (HIF1A) (AID 2282951); settings: HepG2 Attagene cis-factorial HIF1a reporter transcription; actives raise or lower the signal
Procedure, shortened: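 Activity is fitted in both directions relative to DMSO. Reporter transcripts are read by RT-PCR, fluorescent primer extension and capillary electrophoresis after 24 h chemical treatment. The cells are HepG2 carrying transiently transfected cis-element-driven reporter units responding to endogenous factors.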

[6] = ATG_MRE_CIS: Attagene CIS-FACTORIAL HepG2 Assay for human Metal Responsive Element (MRE) (AID 2282954); settings: HepG2 MRE cis-reporter transcription, Attagene multiplex; actives raise or lower the signal
Procedure, shortened: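 Fluorescent reporter fragments separated by capillary electrophoresis give mRNA induction for the MRE unit after 24 h treatment of transfected HepG2 cells. Endogenous transcription-factor activity is read; DMSO serves as negative control and baseline.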

[7] = ATG_PBREM_CIS: Attagene CIS-FACTORIAL HepG2 Assay for human Phenobarbital-responsive Enhancer Module (PBREM) (AID 2282955); settings: HepG2 PBREM cis-reporter, Attagene multiplexed transcription; actives raise or lower the signal
Procedure, shortened: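 Endogenous transcription factor activity was read from reporter transcripts in transiently transfected human HepG2 liver cells after 24 h dosing. RT-PCR products were fluorescently labelled, HpaI-cut and sized by capillary electrophoresis; activity fitted bidirectionally against DMSO baseline.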

[8] = ATG_PXRE_CIS: Attagene CIS-FACTORIAL HepG2 Assay for human Pregnane X Receptor Element (PXRE) (AID 2282957); settings: HepG2 Attagene CIS-FACTORIAL PXRE reporter, mRNA; actives raise or lower the signal
Procedure, shortened: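 Transfect HepG2 with MRTUs (cis promoter elements); dose chemical, incubate 24 h; isolate RNA, RT with oligo(dT), PCR, 6-FAM label, HpaI cut, CE. Gain/loss fit vs DMSO.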

[9] = ATG_PPRE_CIS: Attagene CIS-FACTORIAL HepG2 Assay for human Peroxisome Proliferator-activated Response Element (PPRE) (AID 2282958); settings: HepG2 PPRE cis-element reporter, Attagene transcription factor profiling; actives raise or lower the signal
Procedure, shortened: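 Endogenous PPRE-driven transcription is measured in HepG2 cells carrying transfected multi-reporter constructs. Reporter transcripts are quantified by RT-PCR, HpaI digestion and capillary electrophoresis 24 h after dosing. DMSO baseline, bidirectional fit.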

[10] = ATG_RORE_CIS: Attagene CIS-FACTORIAL HepG2 Assay for human RAR-related Orphan Receptor Element (RORE) (AID 2282959); settings: HepG2 Attagene cis-factorial RORE reporter, mRNA; actives raise or lower the signal
Procedure, shortened: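 RORE reporter transcripts reflecting endogenous factor activity were read after 24 h compound exposure of transfected HepG2 cells, using reverse transcription, PCR, fluorescent labelling and capillary electrophoresis sizing. Gain or loss fitted against DMSO.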

[11] = ATG_Sox_CIS: Attagene CIS-FACTORIAL HepG2 Assay for human SRY-box transcription factor (SOX) (AID 2282960); settings: HepG2 Attagene cis-factorial SOX reporter, mRNA; actives raise or lower the signal
Procedure, shortened: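 Reporter transcripts, measured by RT-PCR and capillary electrophoresis of labelled fragments, report endogenous SOX transcription factor activity. Transiently transfected human HepG2 cells receive chemical for 24 h; changes in either direction are fitted relative to DMSO.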

[12] = ATG_SREBP_CIS: Attagene CIS-FACTORIAL HepG2 Assay for human Sterol Regulatory Element Binding (SREBP) (AID 2282962); settings: HepG2 Attagene cis-factorial SREBP reporter, mRNA; actives raise or lower the signal
Procedure, shortened: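 HepG2 cells transiently transfected with multiplexed cis-element reporter units report endogenous transcription factor activity. After 24 h of chemical exposure, reporter mRNA was quantified by RT-PCR, 6-FAM labelling, HpaI digestion and capillary electrophoresis; bidirectional fits used DMSO as baseline.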

[13] = molecular target: Signal transducer and activator of transcription 3 (Homo sapiens) (UniProt P40763); assay: ATG_STAT3_CIS: Attagene CIS-FACTORIAL HepG2 Assay for human Signal Transducer and Activator of Transcription 3 (STAT3) (AID 2282963); settings: HepG2, Attagene cis-factorial STAT3 reporter transcription; actives raise or lower the signal
Procedure, shortened: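 Values derive from bidirectional fits relative to DMSO of reporter mRNA levels, measured by RT-PCR with capillary electrophoresis, in HepG2 cells carrying transiently transfected cis-regulated reporter units and exposed 24 h.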

[14] = ATG_TA_CIS: Attagene CIS-FACTORIAL HepG2 Assay for human TA Basal Promoter (AID 2282964); settings: HepG2 Attagene CIS-factorial TA basal promoter reporter; actives raise or lower the signal
Procedure, shortened: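 Cis-factorial format in HepG2: reporters report endogenous factors, not chimeric Gal4 fusions. After 24 h treatment, reporter transcripts were measured by RT-PCR-capillary electrophoresis fluorescence, analysed bidirectionally versus DMSO.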

[15] = ATG_TCF_b_cat_CIS: Attagene CIS-FACTORIAL HepG2 Assay for human T-Cell-Factor with beta-catenin (TCF/b-cat) (AID 2282965); settings: HepG2 TCF/beta-catenin cis-reporter transcription, actives raise or lower the signal
Procedure, shortened: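 HepG2, transient MRTU transfection, cis-element-driven reporters (endogenous TFs). 24 h compound exposure. Readout: reporter mRNA by RT-PCR + 6-FAM primer extension, HpaI digest, capillary electrophoresis. Gain/loss fit vs DMSO baseline.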

[16] = molecular target: Hepatocyte nuclear factor 6 (Homo sapiens) (UniProt Q9UBC0); assay: ATG_HNF6_CIS: Attagene CIS-FACTORIAL HepG2 Assay for human Hepatocyte Nuclear Factor 6 (HNF6) (AID 2282952); settings: HepG2 Attagene cis-factorial HNF6 reporter transcription; actives raise or lower the signal
Procedure, shortened: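 HepG2, transient MRTU transfection (cis promoters); 24 h chemical exposure; total RNA → oligo(dT) RT → PCR → 6-FAM labelling → HpaI cut → CE; bidirectional fit vs DMSO.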

[17] = molecular target: Paired box protein Pax-6 (Homo sapiens) (UniProt P26367); assay: ATG_Pax6_CIS: Attagene CIS-FACTORIAL HepG2 Assay for human Paired Box 6 (PAX6) (AID 2282956); settings: HepG2 CIS-FACTORIAL PAX6 reporter transcription, RNA readout; actives raise or lower the signal
Procedure, shortened: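 HepG2 cells transiently transfected with multiplexed cis-promoter reporter units (endogenous TF activity) were dosed for 24 h. Reporter mRNA was quantified by RT-PCR, 6-FAM labeling, HpaI digestion and capillary electrophoresis; bidirectional fitting versus DMSO baseline.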

[18] = molecular target: Transcription factor Sp1 (Homo sapiens) (UniProt P08047); assay: ATG_Sp1_CIS: Attagene CIS-FACTORIAL HepG2 Assay for human Specificity Protein 1 (Sp1) (AID 2282961); settings: HepG2 Sp1 cis-reporter transcription, actives raise or lower the signal
Procedure, shortened: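 Read-out is reporter transcript level, measured by RT-PCR and fluorescent capillary electrophoresis after 24 h chemical treatment. System: transiently transfected HepG2 cells reporting endogenous transcription factor activity; gain or loss fitted against DMSO baseline.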

Measured: AC50

Hepatocyte nuclear factor 6 (Homo sapiens), sequence (Q9UBC0 whole entry, looked up): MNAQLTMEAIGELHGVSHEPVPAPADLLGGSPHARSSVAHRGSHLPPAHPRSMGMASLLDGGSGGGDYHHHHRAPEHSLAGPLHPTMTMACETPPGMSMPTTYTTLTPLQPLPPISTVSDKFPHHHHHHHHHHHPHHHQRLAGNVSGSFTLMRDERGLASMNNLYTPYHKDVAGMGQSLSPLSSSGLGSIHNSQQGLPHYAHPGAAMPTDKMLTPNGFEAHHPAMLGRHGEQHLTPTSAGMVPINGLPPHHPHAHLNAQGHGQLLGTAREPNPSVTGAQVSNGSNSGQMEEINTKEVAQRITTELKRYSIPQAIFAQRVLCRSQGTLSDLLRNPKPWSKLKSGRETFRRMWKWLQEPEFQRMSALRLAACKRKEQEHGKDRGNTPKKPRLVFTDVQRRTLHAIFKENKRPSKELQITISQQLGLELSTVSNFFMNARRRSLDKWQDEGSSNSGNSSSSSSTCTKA
Transcription factor Sp1 (Homo sapiens), sequence (P08047 whole entry, looked up): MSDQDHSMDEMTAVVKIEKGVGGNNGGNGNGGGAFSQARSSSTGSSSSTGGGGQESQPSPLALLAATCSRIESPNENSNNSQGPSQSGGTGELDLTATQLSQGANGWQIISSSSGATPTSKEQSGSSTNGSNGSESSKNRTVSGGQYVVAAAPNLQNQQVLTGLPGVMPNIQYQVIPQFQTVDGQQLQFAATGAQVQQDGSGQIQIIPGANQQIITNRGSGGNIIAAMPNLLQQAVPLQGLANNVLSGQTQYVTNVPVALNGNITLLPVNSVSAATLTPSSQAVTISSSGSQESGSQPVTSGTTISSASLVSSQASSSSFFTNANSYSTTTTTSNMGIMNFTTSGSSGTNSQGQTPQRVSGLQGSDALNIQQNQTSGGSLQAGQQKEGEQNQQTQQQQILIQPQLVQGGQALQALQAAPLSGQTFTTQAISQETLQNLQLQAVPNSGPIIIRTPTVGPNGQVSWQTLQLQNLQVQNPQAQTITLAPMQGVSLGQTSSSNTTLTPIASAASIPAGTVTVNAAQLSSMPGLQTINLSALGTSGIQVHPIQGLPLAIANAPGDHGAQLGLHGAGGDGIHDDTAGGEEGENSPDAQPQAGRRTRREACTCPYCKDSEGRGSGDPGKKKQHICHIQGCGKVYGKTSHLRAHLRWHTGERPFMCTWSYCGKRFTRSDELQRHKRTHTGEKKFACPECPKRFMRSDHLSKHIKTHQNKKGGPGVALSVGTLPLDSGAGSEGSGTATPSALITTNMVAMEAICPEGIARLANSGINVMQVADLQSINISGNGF
Hypoxia-inducible factor 1-alpha (Homo sapiens), sequence (Q16665 whole entry, looked up): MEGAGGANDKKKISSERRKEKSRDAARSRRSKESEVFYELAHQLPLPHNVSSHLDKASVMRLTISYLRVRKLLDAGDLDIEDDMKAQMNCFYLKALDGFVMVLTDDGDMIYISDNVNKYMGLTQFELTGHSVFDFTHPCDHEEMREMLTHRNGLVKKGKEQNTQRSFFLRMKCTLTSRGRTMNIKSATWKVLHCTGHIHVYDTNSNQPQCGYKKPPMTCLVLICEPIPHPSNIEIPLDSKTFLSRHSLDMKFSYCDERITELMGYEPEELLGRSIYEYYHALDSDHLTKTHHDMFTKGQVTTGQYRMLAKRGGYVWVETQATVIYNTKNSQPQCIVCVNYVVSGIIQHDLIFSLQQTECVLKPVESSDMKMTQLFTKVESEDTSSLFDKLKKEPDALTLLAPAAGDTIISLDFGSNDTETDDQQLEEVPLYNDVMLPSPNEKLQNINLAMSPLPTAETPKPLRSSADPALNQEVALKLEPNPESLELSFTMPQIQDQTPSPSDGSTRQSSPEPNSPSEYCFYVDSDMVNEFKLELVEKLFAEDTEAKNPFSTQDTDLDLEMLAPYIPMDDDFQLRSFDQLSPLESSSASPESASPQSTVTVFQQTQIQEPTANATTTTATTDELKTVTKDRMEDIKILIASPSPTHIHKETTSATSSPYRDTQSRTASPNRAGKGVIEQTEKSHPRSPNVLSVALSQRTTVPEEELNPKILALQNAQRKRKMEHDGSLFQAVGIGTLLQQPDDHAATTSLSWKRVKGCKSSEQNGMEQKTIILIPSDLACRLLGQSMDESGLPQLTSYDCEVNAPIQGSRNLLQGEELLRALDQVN
Signal transducer and activator of transcription 3 (Homo sapiens), sequence (P40763 whole entry, looked up): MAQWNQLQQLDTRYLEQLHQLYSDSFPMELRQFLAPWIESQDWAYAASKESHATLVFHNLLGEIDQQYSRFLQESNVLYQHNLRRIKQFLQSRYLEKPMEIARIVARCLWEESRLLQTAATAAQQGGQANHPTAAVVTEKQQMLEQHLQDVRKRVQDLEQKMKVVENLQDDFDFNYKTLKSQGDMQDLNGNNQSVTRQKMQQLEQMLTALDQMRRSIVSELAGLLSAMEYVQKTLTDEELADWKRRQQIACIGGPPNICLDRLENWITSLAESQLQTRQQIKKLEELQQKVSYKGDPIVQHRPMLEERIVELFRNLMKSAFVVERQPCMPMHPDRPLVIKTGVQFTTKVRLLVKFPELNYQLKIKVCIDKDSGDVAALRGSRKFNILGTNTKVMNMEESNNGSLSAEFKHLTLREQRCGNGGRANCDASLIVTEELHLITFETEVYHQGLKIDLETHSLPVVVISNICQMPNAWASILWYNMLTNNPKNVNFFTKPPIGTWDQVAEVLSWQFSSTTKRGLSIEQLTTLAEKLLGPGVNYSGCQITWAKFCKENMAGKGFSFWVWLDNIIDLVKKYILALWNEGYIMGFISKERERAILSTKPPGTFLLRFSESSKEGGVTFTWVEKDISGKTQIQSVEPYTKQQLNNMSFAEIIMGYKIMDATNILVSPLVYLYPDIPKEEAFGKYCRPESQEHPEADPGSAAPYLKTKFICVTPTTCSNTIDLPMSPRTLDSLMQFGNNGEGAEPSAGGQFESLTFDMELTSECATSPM
Paired box protein Pax-6 (Homo sapiens), sequence (P26367 whole entry, looked up): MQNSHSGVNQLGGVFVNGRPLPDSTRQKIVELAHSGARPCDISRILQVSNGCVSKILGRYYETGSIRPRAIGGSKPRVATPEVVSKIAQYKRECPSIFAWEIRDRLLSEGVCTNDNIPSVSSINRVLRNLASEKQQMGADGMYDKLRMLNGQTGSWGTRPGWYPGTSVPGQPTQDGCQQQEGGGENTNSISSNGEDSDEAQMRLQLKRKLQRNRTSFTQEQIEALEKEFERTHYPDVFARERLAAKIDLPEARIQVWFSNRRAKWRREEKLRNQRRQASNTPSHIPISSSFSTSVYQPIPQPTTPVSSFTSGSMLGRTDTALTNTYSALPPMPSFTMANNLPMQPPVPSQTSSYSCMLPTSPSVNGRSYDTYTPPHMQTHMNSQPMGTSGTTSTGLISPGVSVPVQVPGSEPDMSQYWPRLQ

CCOC(=O)COc1cc(-c2nn(C)c(OC(F)F)c2Cl)c(F)cc1Cl
inactive: [1] | [2] | [3] | [4] | [5] | [6] | [7] | [9] | [10] | [11] | [12] | [13] | [14] | [15]
active: [8] 47.3 µM

C[N+]1(C)CCCCC1
inactive: [2] | [3] | [4] | [5] | [16] | [6] | [7] | [17] | [8] | [9] | [10] | [11] | [18] | [12] | [13] | [14] | [15]

COc1cc(OC)nc(Sc2cccc(Cl)c2C(=O)O)n1
inactive: [1] | [2] | [3] | [4] | [5] | [6] | [7] | [8] | [10] | [11] | [12] | [13] | [14] | [15]

CCOP(=S)(OCC)SCCSCC
active: [1] 15.4 µM | [7] 30.5 µM | [8] 13.7 µM | [12] 29.5 µM
inactive: [2] | [3] | [4] | [5] | [16] | [6] | [9] | [10] | [11] | [18] | [13] | [14] | [15]

CN(C)NC(=O)CCC(=O)O
inactive: [2] | [3] | [4] | [5] | [6] | [7] | [17] | [8] | [9] | [10] | [11] | [18] | [12] | [13] | [14] | [15]

CCNc1nc(Cl)nc(NC(C)(C)C#N)n1
active: [8] 29.2 µM
inactive: [1] | [2] | [3] | [4] | [5] | [16] | [6] | [7] | [9] | [10] | [11] | [12] | [13] | [14] | [15]

S=C1NCCN1
inactive: [2] | [3] | [4] | [5] | [6] | [8] | [10] | [11] | [18] | [12] | [13] | [14] | [15]
